An excerpt weighted towards active compounds, which were near 3.7% of everything screened.
Mtb bLac sens – beta-lactam sensitization of Mtb H37Rv. M. tuberculosis H37Rv growth with meropenem, percent inhibition. inhibition, % at 25 µM. actives 0.27% (n = 330,000). AID 434955; call rule not given here;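 note: growth measured after seven days incubation then overnight dye step; 0% = bacteria only wells and 100% = bacteria with antibiotic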
GDH-TPI counter – inhibits GDH-TPI coupling enzymes, artifact for Mtb FBA screen; GDH-TPI coupled enzyme counterscreen, NADH absorbance; inhibition, % at 4.8 µM; actives 1.2% (n = 360,000); in the data active = inhibition above about 30%;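 note: 0% = DMSO wells and 100% = wells lacking the enzyme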
Rv3671c inh – Rv3671c (M. tuberculosis) protease inhibition. AID 2606. P9WHR9. inhibition, % at 5.96 µM. actives 0.048% (n = 320,000); in the data active = inhibition above about 38%;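 note: extracellular domain of Rv3671c used as enzyme; 0% = enzyme with DMSO and 100% = no enzyme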
Target sequence (P9WHR9 whole entry, looked up, the tested form may be a part): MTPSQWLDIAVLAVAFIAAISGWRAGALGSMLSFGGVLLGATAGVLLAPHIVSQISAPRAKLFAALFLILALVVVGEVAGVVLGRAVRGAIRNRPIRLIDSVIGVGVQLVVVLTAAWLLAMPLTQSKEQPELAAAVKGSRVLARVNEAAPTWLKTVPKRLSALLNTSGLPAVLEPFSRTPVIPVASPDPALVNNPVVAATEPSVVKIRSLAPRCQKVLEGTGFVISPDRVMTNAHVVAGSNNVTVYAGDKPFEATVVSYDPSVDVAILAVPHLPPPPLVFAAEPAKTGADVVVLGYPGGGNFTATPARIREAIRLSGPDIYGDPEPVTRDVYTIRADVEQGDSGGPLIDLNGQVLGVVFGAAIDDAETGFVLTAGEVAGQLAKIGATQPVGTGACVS
FadD28 FP inh – inhibitors of Mycobacterium tuberculosis FadD28 bisubstrate binding; actives 0.22% (n = 360,000); FadD28 bisubstrate probe binding, fluorescence polarization; inhibition, % at 12.5 µM; AID 588549; in the data active = inhibition above about 8.5%, passing the limit was not always enough; inconclusive = no clear call, values can overlap the other calls
FBA Mtb inh – inhibitors of M. tuberculosis fructose-bisphosphate aldolase. AID 588726. actives 2.3% (n = 360,000). purified M. tuberculosis FBA, fluorescence read-out. P9WQA3. inhibition, % at 1 µM; in the data active = inhibition above about 27%;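 note: 0% = vehicle and 100% = reference inhibitor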
Mtb UGM inh – blocks M. tuberculosis UGM enzyme; purified UGM, fluorescence polarization probe displacement; inhibition, % at 10 µM; actives 0.06% (n = 320,000); in the data active = inhibition above about 10%, passing the limit was not always enough; inconclusive = no clear call, values can overlap the other calls
An asterisk follows results filed as active.

For OCCN(CCO)c1cc2c3ccccc3ccc2c2ccccc12 the results were GDH-TPI counter 1.8, FadD28 FP inh -3.7 and FBA Mtb inh 130.8*.
Screening COc1ccc(C(=O)CN2CCN(CCN3C(=O)c4cccc5cccc(c45)C3=O)CC2)cc1 returned Mtb bLac sens 35.6, GDH-TPI counter 45.7*, Rv3671c inh -3.0, FadD28 FP inh -1.9, FBA Mtb inh 3.8 and Mtb UGM inh 2.4.
Screening CCOC(=O)C1CCCN(C(=O)c2cc(-c3ccccc3)nc3ccccc23)C1 (configuration not stated) returned Mtb bLac sens -3.4, GDH-TPI counter 1.6, Rv3671c inh 7.0, FadD28 FP inh -1.2, FBA Mtb inh 0.8 and Mtb UGM inh -0.8.
Screening CCCNC(=O)C12CCC(C)(c3nc4cc(C)c(C)cc4nc31)C2(C)C (configuration not stated) returned Mtb bLac sens -0.5, GDH-TPI counter 54.9*, Rv3671c inh -4.5, FadD28 FP inh -1.2, FBA Mtb inh 1.8 and Mtb UGM inh -0.7.
Screening Cc1ccc(S(=O)(=O)N2[C@H](C(C)C)[C@H]3[C@H]4C(=O)N(c5ccccc5)C(=O)[C@H]4CC(=O)[C@H]3[C@@H]2c2ccccc2)cc1 returned FadD28 FP inh -1.7 and FBA Mtb inh -0.9.
CCOC(=O)c1sc(=S)n(-c2ccccc2)c1N was read as Mtb bLac sens -3.3, GDH-TPI counter 34.4*, Rv3671c inh 11.1, FadD28 FP inh -2.6, FBA Mtb inh -3.3 and Mtb UGM inh -0.8.
`Cc1cc(C)c(NC(=O)Cn2nnc(C(=O)NCc3ccco3)c2N)c(C)c1` gave Mtb bLac sens -5.1, GDH-TPI counter 33.1*, Rv3671c inh -6.2, FadD28 FP inh -1.9, FBA Mtb inh 6.7 and Mtb UGM inh 2.8.
`O=C(/C=C/c1ccc2c(c1)OCO2)c1c(O)n(CCc2ccccc2)c(=O)[nH]c1=O` gave Mtb bLac sens 99.4, GDH-TPI counter -5.2, Rv3671c inh -3.0, FadD28 FP inh -0.5, FBA Mtb inh 1.6 and Mtb UGM inh 25.7*.
For CC(=O)NC(c1ccc(F)c(F)c1)c1nc(-c2cccc(F)c2)cs1 (configuration not stated) the results were GDH-TPI counter 2.7, FadD28 FP inh -2.5 and FBA Mtb inh -3.1.
Screening COC(=O)CNC(=O)CSc1nc2sccc2c(=O)n1-c1ccccc1 returned Mtb bLac sens -5.7, GDH-TPI counter -3.9, Rv3671c inh -8.3, FadD28 FP inh -2.3, FBA Mtb inh 2.4 and Mtb UGM inh -4.3.
`CNC(=O)COC(=O)COc1ccc2c(C)cc(=O)oc2c1` gave Mtb bLac sens -1.3, GDH-TPI counter 2.6, Rv3671c inh 0.1, FadD28 FP inh -4.7, FBA Mtb inh 23.5 and Mtb UGM inh -0.6.
For CCN(CC)c1ccc(C(=O)c2ccccc2C(=O)O)c(O)c1 the results were Mtb bLac sens -3.1, GDH-TPI counter 42.0*, Rv3671c inh 9.1, FadD28 FP inh 2.7, FBA Mtb inh -5.8 and Mtb UGM inh 0.6.
Cc1oc(=O)cc(OCc2ccccc2)c1C was read as GDH-TPI counter 6.2, FadD28 FP inh -0.5 and FBA Mtb inh 0.9.
`O=[N+]([O-])c1ccc(S(=O)(=O)Nc2ccc(S(=O)(=O)N3CCCC3)cc2)cc1` gave Mtb bLac sens -4.8, GDH-TPI counter -3.9, Rv3671c inh 2.0, FadD28 FP inh -5.5, FBA Mtb inh -1.9 and Mtb UGM inh 0.8.
For O=C(CS(=O)(=O)Cc1ccccc1)Nc1ccc(S(=O)(=O)N2CCOCC2)cc1 the results were Mtb bLac sens -1.2, GDH-TPI counter -3.7, Rv3671c inh -6.1, FadD28 FP inh -0.8, FBA Mtb inh -1.8 and Mtb UGM inh -1.9.
O=C(/C=C/c1ccco1)Nc1cccc(C(=O)Nc2ccccc2C(=O)O)c1 was read as Mtb bLac sens -0.1, GDH-TPI counter 14.8, Rv3671c inh -30.8, FadD28 FP inh -31.7, FBA Mtb inh -3.3 and Mtb UGM inh 2.1.
COCCNC(=O)[C@H]1N2C(=O)c3c(ccc(OC)c3OC)C2SC1(C)C (some centres not stated) was read as Mtb bLac sens -6.8, GDH-TPI counter -4.3, Rv3671c inh -4.3, FadD28 FP inh -4.9, FBA Mtb inh 3.4 and Mtb UGM inh -0.9.
Cc1csc2ncc(C(=O)N3CCCc4ccccc43)c(=O)n12 was read as Mtb bLac sens -1.3, GDH-TPI counter 36.5*, Rv3671c inh 8.1, FadD28 FP inh -0.3, FBA Mtb inh 5.7 and Mtb UGM inh -0.1.
`CC1=NN(c2ccccc2)C(=O)/C1=C/C=C/c1ccccc1` gave Mtb bLac sens 95.3, GDH-TPI counter 23.9, Rv3671c inh -14.2, FadD28 FP inh -1.6, FBA Mtb inh -1.6 and Mtb UGM inh 2.8.
CCCCOc1ccc(-c2nnn(CC(=O)c3c[nH]c4ccccc34)n2)cc1 was read as Mtb bLac sens -6.2, GDH-TPI counter 3.1, Rv3671c inh -15.2, FadD28 FP inh -0.5, FBA Mtb inh -2.0 and Mtb UGM inh -2.5.
For N#Cc1ccc(-c2nc3ccc(Cl)cn3c2Cc2cccc(Cl)c2)cc1 the results were FadD28 FP inh -5.5 and FBA Mtb inh 16.1.
Screening Cc1ccc2nc3nc(NCC4CCCO4)c(C(=O)NC4CCCCC4)cc3c(=O)n2c1 (configuration not stated) returned Mtb bLac sens 3.7, Rv3671c inh 5.2 and Mtb UGM inh 0.2.
`O=C(c1ccco1)c1cc2c(ccc3ccccc32)oc1=O` gave Mtb bLac sens 86.5, GDH-TPI counter 13.6, Rv3671c inh 10.5, FadD28 FP inh -2.2, FBA Mtb inh 4.0 and Mtb UGM inh -1.4.
COc1ccc(OCC(=O)Nc2ccc(N3CCN(C(=O)c4ccccc4)CC3)c(Cl)c2)cc1 was read as Mtb bLac sens -16.7, GDH-TPI counter 0.0, Rv3671c inh -3.3, FadD28 FP inh -2.0, FBA Mtb inh -2.1 and Mtb UGM inh -1.7.
Screening COc1ccc(C(O)c2nc(-c3cncnc3)cs2)cc1 (configuration not stated) returned GDH-TPI counter 14.2, FadD28 FP inh -0.1 and FBA Mtb inh 6.8.
Screening CC(=O)C1=C(O)C(=O)N(CCO)C1c1ccccc1 (configuration not stated) returned Mtb bLac sens 0.3, GDH-TPI counter 46.8*, Rv3671c inh 4.7, FadD28 FP inh -1.1, FBA Mtb inh 1.0 and Mtb UGM inh -1.1.
Screening CCn1cc(C(=O)Nc2ccc(Cl)cc2Cl)cn1 returned Mtb bLac sens -3.7, GDH-TPI counter 7.6, Rv3671c inh 0.7, FadD28 FP inh -1.3, FBA Mtb inh 2.0 and Mtb UGM inh 4.3.
For Cc1nnc(N/N=C/c2ccc(O)c([N+](=O)[O-])c2)[nH]c1=O the results were Mtb bLac sens 20.3, GDH-TPI counter 47.4*, Rv3671c inh -7.5, FadD28 FP inh -1.6, FBA Mtb inh -2.9 and Mtb UGM inh 0.5.
Screening N#C/C(=C/c1ccc(Br)o1)C(N)=O returned Mtb bLac sens 0.6, GDH-TPI counter 44.6*, Rv3671c inh 4.3, FadD28 FP inh -0.1, FBA Mtb inh 0.2 and Mtb UGM inh -0.4.

High-throughput results from PubChem.
